High-throughput results from PubChem BioAssay.
Vaccinia Venus: inhibitors of vaccinia virus (Venus reporter); Vaccinia virus Venus reporter expression, fluorescence; Potency, µM (highest dose often 36.5 µM), without a hit: at the top dose activity change, negative = inhibition, actives largely listed as inhibitors; actives 0.46% (n = 330,000); calls by dose curve; tested in A549 cells; note: potency is the fitted concentration of half-maximal effect; nearly all actives have a fitted effect of over 30% in size
VACV mCherry inh: vaccinia inhibition (mCherry reporter); Vaccinia virus mCherry reporter infection, fluorescence; AID 720579; Potency, µM (highest dose often 36.5 µM), for inactives: at the top dose activity change, negative = inhibition, actives largely listed as inhibitors; actives 0.63% (n = 310,000); calls by dose curve; tested in A549 cells; note: potency is the fitted concentration of half-maximal effect; nearly all actives have a fitted effect of over 35% in size
HCMV antiviral: inhibitors of human cytomegalovirus; HFF cells, HCMV-luciferase reporter, 72 h; active compounds read low; activity change, negative = inhibition, % at 57.5 µM; actives 4.5% (n = 410,000); AID 1259415; in the data active = activity change below about -60%; inconclusive = no clear call, values can overlap the other calls; inactive = above about -39%
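Two compound doses tested in HFFs infected with HCMV-luciferase, MOI 1 PFU/cell, 72 h at 37C. Lysate luminescence read with OneGlo; data normalized against buffer-only and 10uM Salinomycin inhibitor controls.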
MARV entry inh: blocks Marburg virus binding to or entry into cells | Marburg virus pseudotyped entry inhibition, cell reporter | Potency, µM (series often up to 37.8 µM), for inactives: at the top dose activity change, negative = inhibition, usual class: inhibitors | actives 1.8% (n = 300,000) | AID 540276; calls by dose curve; tested in HEK293 cells; note: potency is the fitted concentration of half-maximal effect
Lassa entry inh: blocks Lassa virus binding to or entry into cells; Lassa virus pseudotype entry inhibition, cell reporter; Potency, µM (highest dose often 37.9 µM), without a hit: at the top dose activity change, negative = inhibition, actives largely listed as inhibitors; actives 1.2% (n = 300,000); AID 540256; calls by dose curve; tested in HEK293 cells; note: potency is the fitted concentration of half-maximal effect; nearly all actives have a fitted effect of over 50% in size
HCV inhibitor: HCV inhibition | actives 3.4% (n = 340,000) | Huh7.5.1 HCVcc-Cre infection, luciferase reporter, 44 h | AID 651820 | Potency, µM (titrated, usually from 41.8 µM), without a hit: at the highest dose activity change, negative = inhibition, actives largely listed as inhibitors; active = well fitted inhibition curve with a large enough effect; inconclusive = small, poorly fitted or top-dose-only effect, or another doubt; inactive = no such curve, though single readings can be large or run the other way; note: potency is the fitted concentration of half-maximal effect
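Infectious HCV cell culture screen: compound-treated cells (1,000/well, pre-plated 4 h) are infected with HCVcc-Cre at roughly 0.5 moi and grown 44 h. Infection is quantified by luciferase signal after 15 min substrate incubation at room temperature.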
Numbers without * were called inactive; i = inactive; ? = inconclusive; . = not tested or not shown; ! = a repeat was not active; [ ] = remark or other dose. Rows were chosen to be rich in hits. Some 7.8% of all compounds tested hit in one or more screens of this group. % is set by controls: 0 for no effect and ±100 for the full control effect.

SMILES	Vaccinia Venus	VACV mCherry inh	HCMV antiviral	MARV entry inh	Lassa entry inh	HCV inhibitor
CC(=O)N/C(=N\c1nc(C)cc(C)n1)Nc1ccc(NC(C)=O)cc1	.	.	.	-20.3%[46.1 µM]	.	.
O=C(NCCS(=O)(=O)N1CCN(c2ccccc2)CC1)C(c1ccccc1)c1ccccc1	-20.7%	-25.1%	58.8	.	?	.
CCOC(=O)c1ccc(-n2c(N)c(C(=O)OC)c3nc4ccccc4nc32)cc1	-7.5%	-15.6%	?	.	-26.5%[46.1 µM]	.
CN(CCc1ccccc1)C(=O)c1ccc(NC(=O)Cc2cccc(NC(=O)C3CCN(C(=O)CCc4ccccc4)CC3)c2)cc1	-29.6%	-4.1%	-26.3	.	.	-10.3%
COC(=O)CC=C[C@@H](C)[C@H](OC)c1ccccc1Br	.	.	.	0.596µM*!	?	.
Cc1cc(C)n(CC(=O)N2CCC(n3c(C(C)C)nc4cccnc43)CC2)n1	17.2%	0.1%	.	.	.	.
CC(=O)N(C1=C(Cl)C(=O)c2ccccc2C1=O)C1CCCCC1	?	?	-103.4*	?	12.6µM*	7.94µM*
CN1OC(C)(CC(=O)NCc2ccccc2)N=C1c1ccccc1F (centres undefined)	.	.	-11.6	.	.	.
COc1ccc(Cl)cc1C(=O)Nc1ccccc1N1CCCCC1	.	.	-14.9	.	.	11.2µM*
CCN(CC)S(=O)(=O)c1cccc(-c2nnc(SCCOc3ccccc3)o2)c1	-20.5%	-16.1%	-67.9*	?	10µM*	?
Cc1ccc(S(=O)(=O)N2C=CC(=O)CC2c2cccs2)cc1 (centres undefined)	.	.	39.7	.	.	.
CN(c1ccc(C(=O)N2CCN(Cc3ccccc3)CC2)cc1)S(=O)(=O)c1ccc(Cl)cc1	-20.9%	-4.6%	-62.7*	?	-10.9%[46.1 µM]	10µM*
Cc1cc(C)cc(OCC(=O)OCC(=O)Nc2c(C)n(C)n(-c3ccccc3)c2=O)c1	-15.1%	i	16.2	19.6%[46.1 µM]	10.7%	1µM*
CCn1cnc2c(Nc3cccc(Cl)c3)nc(C#N)nc21	.	.	60.2	.	.	.
O=C(COC(=O)C1(c2ccccc2F)CCCC1)NCc1cccs1	-3.5%	-4.8%	-69.4*	?	?	-17.7%
O=C(Cc1ccccc1)N/N=C/c1ccccc1F	.	.	.	.	.	5.2%
O=C(c1ccc(CNS(=O)(=O)c2ccccc2)cc1)N1CCN(Cc2ccccc2)CC1	-25.4%	-3.2%	-75.6*	?	?	11.2µM*
O=C(CSc1n[nH]c(-c2ccc(S(=O)(=O)NC3CCCCC3)cc2)n1)N1CCCC1	-14.9%	-4.1%	-61.2*	-25.9%	?	-21.6%
O=C1Cc2cc(CCN3CCN(c4nsc5ccccc45)CC3)c(Cl)cc2N1	.	.	.	?	5.8µM*	.
CC(C)N(CCC(=O)c1ccc2ccccc2c1)Cc1ccccc1	?	?	-77.2*	12.6µM*	5.17µM*	-26.6%
Cc1cc(C(=O)COc2ccccc2C(N)=O)c(C)n1CC1CCCO1 (centres undefined)	-17.0%	-11.1%	-62.0*	?	-13.4%	1.78µM*
Cc1ccc(C(=O)c2cc([N+](=O)[O-])ccc2N2CCCCC2)cc1	?	?	-85.4*	?	?	-13.3%
CC(C)C[C@H](NC(=O)c1[nH]cnc1C(=O)Nc1ccccc1)C(=O)OC(C)(C)C	?	-19.4%	-102.4*	.	.	-3.4%
COc1ccc(OC)c(NC(=O)CSC2=Nc3ccccc3C3=NC(CCC(=O)NCc4ccco4)C(=O)N23)c1 (centres undefined)	-15.1%	-14.7%	3.9	.	?	.
c1cnc(-c2noc(CN3CCN(C4CCCC4)CC3)n2)cn1	-3.9%	-5.4%	-0.2	13.8%[46.1 µM]	16.7%[46.1 µM]	9.7%
SMILES	Vaccinia Venus	VACV mCherry inh	HCMV antiviral	MARV entry inh	Lassa entry inh	HCV inhibitor
Cc1ccccc1N1CCN(C(=O)c2cc(-c3ccccc3)nc3c2cnn3C(C)C)CC1	-13.7%	i	-12.9	.	.	.
CC(=NNC(=S)Nc1ccccc1)c1ccccn1	?	?	-98.4*	.	.	.
CCOC(=O)c1c(NC(=O)C2c3ccccc3Oc3ccccc32)sc(C(=O)N(CC)CC)c1C	-28.4%	.	.	12.6µM*	?	7.08µM*
COc1ccc(S(=O)(=O)n2nc(C)c(S(=O)(=O)N3CCCCCC3)c2C)cc1OC	-10.4%	-5.7%	3.6	.	29.3%[46.1 µM]	.
CCOC(=O)c1c(CN(CC)CC)oc2cc(Br)c(O)cc12	-29.1%	?	18.7	0.6%	.	10µM*
CNS(=O)(=O)c1cc(N(C)S(=O)(=O)c2ccc(C)cc2)c(C)cc1C	-7.0%	i	?	?	-29.3%[46.1 µM]	-2.0%
CC1CCc2onc(C(=O)N3CCN(c4cccc(Cl)c4)CC3)c2C1 (centres undefined)	-11.4%	i	-60.4*	.	?	.
Cc1ccc(NC(=O)CCn2c(=O)c3cccn3c3ccccc32)cc1Cl	-11.6%	-18.1%	-0.9	.	?	.
Cc1nc2ccccc2c(=O)n1/N=C/c1c(O)ccc2ccccc12	?	12.6µM*	-30.6	-16.0%[46.1 µM]	0.3%[46.1 µM]	-14.6%
COc1cc(/C=N/NS(=O)(=O)c2ccc3ccccc3c2)ccc1OCc1ccc(C(=O)O)cc1	18.2%	i	35.4	0.891µM*	?	-1.0%
Cc1ccc(-n2c(O)c(/C=N/NC(=O)C3COc4ccccc4O3)c3ccccc3c2=O)cc1 (centres undefined)	-17.5%	-25.1%	-61.1*	?	-22.7%	16.4%
Cc1ccc(Cn2ccsc2=NC(=O)COC(=O)c2ccc(O)cc2O)cc1	.	.	-78.9*	.	.	11.2µM*
COCCNc1nnc(SC(C)C(=O)Nc2ccc(-c3nc4ccc(C)cc4s3)cc2)s1 (centres undefined)	?	?	29.9	?	?	6.31µM*
Cc1ncc2c(c1CNC(=O)/C=C/c1cccs1)CCN(C(=O)c1ccc3c(c1)OCCO3)C2	-5.0%	-13.6%	.	.	.	.
N=c1c2ccccc2nc2n1CCCCCCCCCCC2	-9.4%[7.34 µM]	i[7.34 µM]	?	?	?	12.6µM*
Cc1ccc(/C=N/NC(=O)C2COc3ccccc3O2)s1 (centres undefined)	?	?	-75.8*	?	?	2.4%
Cc1cccc(Nc2nc(N)nc(CSc3nccc(C)n3)n2)c1	-17.2%	-20.5%	32.5	?	0.4%	-3.5%
COc1ccc(-c2onc(C)c2-c2ccc(C(=O)OC(C)C)o2)c(O)c1	?	?	-8.0	?	?	6.31µM*
C/C(CS(=O)(=O)c1ccc(Cl)c(Cl)c1)=N/NC(N)=S	-27.6%	-27.3%	-69.7*	7.5%[46.1 µM]	-14.4%	-18.2%
CC(=O)OC[C@H]1O[C@@H](n2ncc(=O)[nH]c2=O)[C@H](OC(C)=O)[C@@H]1OC(C)=O	0.9%	-27.1%	.	?	0.731µM*	28.0%
Cc1ccc(OCC(=O)Nc2ccccc2C(=O)OCc2cc(=O)n3nc(C4CC4)sc3n2)cc1	-23.0%	-22.6%	12.7	.	8.8%[46.1 µM]	.
CCn1cnc2c(Nc3cccc(Cl)c3)nc(N[C@@H]3CCCC[C@H]3N)nc21	.	.	.	6.31µM*	.	.
